Experimental findings from PubChem BioAssay (NCATS) are described below.

SMILES strings stand for the structures. Several values for one entry are separate records, joined by “and”; a condition that tells them apart may be missing. Identical values can stand only once. Records with an inconclusive call do not appear. Entries that show only a call come without a potency. A structure can be active in one record and inactive in another. Activity calls are given as the source filed them. Calls follow the shape of the dose curve; as a rule, active = well fitted inhibition curve with a large enough effect; inconclusive = small, poorly fitted or top-dose-only effect; inactive = no such curve, though single readings can be large or run the other way.

This assay can be described thus: Primary qHTS for inhibitors of nuclear receptor binding SET domain protein 2 (NSD2) in an RCH-ACV wild type WT cells (2C) (AID 1645877). Also: nearly all actives have a fitted effect of over 70% in size. The note with it: RCH-ACV (leukaemia line) NSD2 WT (2C) viability, CellTiter-Glo, 72 h; series mostly up to 44.9 µM. From the text:
Assay Provider: Jonathan D. Licht, MD
University of Florida College of Medicine, Gainesville, FL
Mutations in epigenetic regulators are common in relapsed pediatric acute lymphoblastic leukemia (ALL). Here, we uncovered the mechanism underlying the relapse of ALL driven by an activating mutation of the NSD2 histone methyltransferase (p.E1099K). […] Correction of this mutation restored glucocorticoid sensitivity. The transcriptional response to glucocorticoids was blocked in NSD2 mutant cells due to depressed glucocorticoid receptor (GR) levels and the failure of glucocorticoids to autoactivate GR expression. […] Pre-treatment of NSD2 p.E1099K cell lines and PDX samples with PRC2 inhibitors reversed glucocorticoid resistance in vitro and in vivo.
High-throughput drug screening of isogenic RCH-ACV cell lines was performed at the National Center for Advancing Translational Science (NCATS), National Institutes of Health as previously described (1). Briefly, isogenic RCH-ACV NSD2 p.E1099K mutant (9B) and WT cells (2C) were plated at 500 cells/well in a 1536-well plate with a 72-hour incubation with compounds prior to addition of CellTiter-Glo to assess cell viability. NCATS libraries screened include: NPC, MIPE 5.0, Kinase and NPACT. To determine compound activity in the qHTS assay, the concentration-response data for each sample was plotted and modeled by a four-parameter logistic fit yielding IC50 and efficacy (maximal response) values. The area under the curve (AUC) of the dose-response curve ensures both efficacy (magnitude of cell killing) and potency (concentration that elicits cell killing) are accounted for in the analysis of activity.
1. Tobie D Lee, Olivia W Lee, Kyle R Brimacombe, Lu Chen, Rajarshi Guha, Sabrina Lusvarghi, Bethilehem G Tebase, Carleen Klumpp-Thomas, Robert W Robey, Suresh V Ambudkar, Min Shen, Michael M Gottesman, Matthew D Hall. A High-Throughput Screen of a Library of Therapeutics Identifies Cytotoxic Substrates of P-glycoprotein. Mol Pharmacol. 2019, Nov;96(5):629-640.
On to `C[C@@H]1CN(c2c(F)c(N)c3c(=O)c(C(=O)O)cn(C4CC4)c3c2F)C[C@H](C)N1`, for which the Potency result is “inactive”. The result for `COc1ccccc1OCC(O)COC(N)=O` (stereo not given) reads “inactive”; that for `COc1ccc(C(=O)CC(=O)c2ccc(C(C)(C)C)cc2)cc1`, “inactive”. The result for `O=NN(CCCl)C(=O)NC1CCCCC1` reads “inactive”. The result for `CC(C)C[C@H](NC(=O)[C@H](CCc1ccccc1)NC(=O)CN1CCOCC1)C(=O)N[C@@H](Cc1ccccc1)C(=O)N[C@@H](CC(C)C)C(=O)[C@@]1(C)CO1` reads 6 nM (active) and 5.3 nM (active); that for `Nc1nc(N)nc(-c2cc(Cl)ccc2Cl)n1`, “inactive”; that for `Cc1oc(=O)oc1CN1CCN(c2cc3c(cc2F)c(=O)c(C(=O)O)c2n3C(C)S2)CC1` (stereo not given), “inactive”. In the case of `Cc1nnc(C(=O)NC(C)(C)c2nc(C(=O)NCc3ccc(F)cc3)c(O)c(=O)n2C)o1`, the Potency entry is “inactive”. The result for `O=P(O)(O)C(O)(Cc1cccnc1)P(=O)(O)O` reads “inactive”; that for `CCCc1nc(C)c2c(=O)[nH]c(-c3cc(S(=O)(=O)N4CCN(CC)CC4)ccc3OCC)nn12`, “inactive”.

Take `CCCCc1oc2ccc(NS(C)(=O)=O)cc2c1C(=O)c1ccc(OCCCN(CCCC)CCCC)cc1`: the Potency is 2.99 µM (active) and 9.16 µM (active) and 6.61 µM (active). For the compound `CCOC(=O)[C@H](CCc1ccccc1)N[C@H]1CS[C@H](c2cccs2)CN(CC(=O)O)C1=O`, the Potency result is “inactive”. The result for `CC1=NN(c2ccccc2)C(=O)C1` reads “inactive”. Next, `COc1cc([C@@H]2c3cc4c(cc3[C@H](O)[C@H]3COC(=O)[C@H]23)OCO4)cc(OC)c1OC`: 6 nM (active) and 29.5 nM (active).

Consider `COC(c1ccccc1)(c1ccccc1)[C@H](Oc1nc(C)cc(C)n1)C(=O)O`, for which the Potency entry is “inactive”. `CCc1c2c(nc3ccc(OC(=O)N4CCC(N5CCCCC5)CC4)cc13)-c1cc3c(c(=O)n1C2)COC(=O)[C@]3(O)CC`: the Potency is 596 nM (active) and 118 nM (active). Next, `C[C@@H](NCCCc1cccc(C(F)(F)F)c1)c1cccc2ccccc12`: 15 µM (active) and 14.8 µM (active); `CCn1cc(C(=O)O)c(=O)c2cc(F)c(N3CCN(C)CC3)cc21`: “inactive”; `CCCCOc1ccc(CC(=O)NO)cc1`: “inactive and 16.6 µM (active)”.

Turning to `O[C@@H](CNC[C@H](O)[C@H]1CCc2cc(F)ccc2O1)[C@@H]1CCc2cc(F)ccc2O1`, the Potency was 11.9 µM (active). Next, `NS(=O)(=O)c1cc2c(cc1Cl)NC(C(Cl)Cl)NS2(=O)=O` (stereo not given): “inactive”; `C#CCN[C@@H]1CCc2ccccc21`: “inactive”. Next, `CNCC[C@H](Oc1cccc2ccccc12)c1cccs1`: 23.7 µM (active); `Cc1cccc(Nc2ccncc2S(=O)(=O)NC(=O)NC(C)C)c1`: “inactive”; `CC(N)C12CC3CC(CC(C3)C1)C2` (stereo not given): “inactive”.

For the compound `Cc1ncc([N+](=O)[O-])n1CCO`, the Potency result was “inactive”. Next, `S=P(N1CC1)(N1CC1)N1CC1`: “inactive”; `CC(C)OC(=O)C(C(=O)OC(C)C)=C1SC=CS1`: “inactive”; `COc1cc2c(Nc3ccc(Br)cc3F)ncnc2cc1OCC1CCN(C)CC1`: 5.15 µM (active) and 16.6 µM (active). Regarding `CN(C)CCc1c[nH]c2ccc(C[C@H]3COC(=O)N3)cc12`, the Potency entry was “inactive”.

As to `CCOCC(O)COc1ccc(NC(=O)CC[S+](C)C)cc1` (stereo not given), the Potency entry was “inactive”. For the compound `NC(=O)c1ccc2[nH]ccc2c1`, the Potency result was “inactive”.

Regarding `CCCc1cc(C(N)=S)ccn1`, the Potency result is “inactive”. The result for `Cn1c(=O)c2c(ncn2CC(O)CO)n(C)c1=O` (stereo not given) reads “inactive”; that for `CCCN[C@H]1CCc2nc(N)sc2C1`, “inactive”; that for `CC(=O)[C@H]1CC[C@H]2[C@@H]3CC=C4C[C@@H](O)CC[C@]4(C)[C@H]3CC[C@]12C`, “inactive”.

In the case of `CCOC(=O)[C@H](CCc1ccccc1)N[C@H]1CCc2ccccc2N(CC(=O)O)C1=O`, the Potency result was “inactive”. Next, `COc1cc2ncnc(Nc3cccc(Cl)c3)c2cc1OC`: 12.9 µM (active). The result for `COC(=O)Nc1nc2ccc(C(=O)c3ccccc3)cc2[nH]1` reads 106 nM (active) and 372 nM (active); that for `CC(C)Cn1cnc2c(N)nc3ccccc3c21`, “inactive”.
